# A selection: hits, their analogues and other compounds. The true share with any hit is near 4.6%.
# TIM10 inh – growth inhibitors of isogenic TIM10 control yeast, primary screen, counter-screen for tim10-1 yeast inhibitor project, luminescence, uHTS; S. cerevisiae TIM10 strain growth, BacTiter-Glo luminescence, 24 h; inhibition, % at 10 µM; 1.4% of 330,000 active; AID 463195, 2010;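 active = inhibition of 40% or more at the single tested concentration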;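 note: wild-type TIM10 isogenic control strain grown at permissive 25 °C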
# PfHsp90 set2 – growth inhibition of PfHsp90-expressing yeast, primary screen, antimalarial PfHsp90 inhibitor project, S. cerevisiae, BacTiter-Glo luminescence, single point, set 2; BacTiter-Glo ATP, 48 h; yeast lacking PDR1 and PDR3 efflux regulators; inhibition, % at 9.4 µM; 0.32% of 310,000 active;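 active = every replicate shows inhibition above about 80%, whatever the replicate mean, limit read from the data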;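 note: 0% = DMSO neutral controls and 100% = 20 µM radicicol positive controls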
# SKKanGAS inh – S. pyogenes SKKanGAS growth inhibitors in kanamycin, primary screen, streptokinase expression inhibitor project, SKKanGAS strain, BacTiter-Glo luminescence; 6 h; inhibition, % at 7.5 µM; 1.3% of 300,000 active; AID 1662, 2009;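 active = mean replicate score, as percent of positive control median, at least 50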;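 note: strain carries kanamycin resistance gene driven by streptokinase promoter and grows in 40 µg/ml kanamycin; loss of luminescence reflects streptokinase promoter inhibition or plain growth inhibition; 0% = median of DMSO wells and 100% = positive control at its reference dose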
# tim23-1 inh – growth inhibitors of tim23-1 mutant yeast, primary screen, luminescence, uHTS | inhibition, % at 20 µM | 1.3% of 330,000 active | S. cerevisiae tim23-1 growth, BacTiter-Glo luminescence, 24 h;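 active = growth inhibition of the mutant yeast at or above 50%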;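 note: temperature-sensitive mutant grown at 25 °C; plate controls were DMSO-treated mutant yeast for no effect and medium wells lacking yeast for full effect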
# tim10-1 inh – growth inhibitors of tim10-1 mutant yeast, primary screen, luminescence, uHTS. 2.2% of 330,000 active. inhibition, % at 20 µM. S. cerevisiae tim10-1 ts strain growth, BacTiter-Glo, 24 h;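 active = inhibition of at least 40%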;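 note: mutant grown at 25 °C; 0% = DMSO wells with yeast and 100% = wells holding no yeast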
# V-ATPase pH – regulators of yeast V-ATPase proton pumping, primary screen, pHLuorin cytosolic pH fluorescence; 0.37% of 350,000 active; response, % at 10 µM; S. cerevisiae; in the data active = response mostly above about 7.3%, no sharp cut-off; inactive = mostly below about 5.4%; note: actives read high
# tim23-1 confirm – tim23-1 mutant yeast growth inhibitors, confirmation, luminescence, single concentration; inhibition, % at 20 µM; S. cerevisiae tim23-1 growth, BacTiter-Glo luminescence, 24 h; AID 463218, 2010; shares compounds with tim23-1 inh; 83% of 4,400 active;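 active = inhibition above about 39% in either of two replicate wells at 20 µM, limit read from the data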;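 note: temperature-sensitive tim23-1 mutant grown at 25 °C; 0% = DMSO wells with yeast and 100% = medium wells without yeast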
# * = called active by the depositor; ? = inconclusive; . = no result shown.
SMILES,TIM10 inh,PfHsp90 set2,SKKanGAS inh,tim23-1 inh,tim10-1 inh,V-ATPase pH,tim23-1 confirm
COc1ccc(CCNC(=O)Cc2c(Cl)cccc2Cl)cc1,-15.9,8.9,0.7,-7.3,-8.8,0.6,.
CCCC(=O)NC(c1ccc(C)cc1)c1ccc2cccnc2c1O (stereo not drawn),-24.5,113.3*,71.8*,60.7*,-7.7,1.3,57.9*
CN(CC(=O)Nc1ccccc1C(F)(F)F)C(=O)COc1ncnc2ccccc12,12.1,13.2,-1.2,0.3,3.2,-1.6,.
CCOC(=O)c1cccnc1SCc1cc(=O)n2ccccc2n1,-5.2,3.9,6.7,70.6*,17.1,1.5,64.8*
N#C/C(=C\c1ccc(OC(F)F)cc1)C(=O)N1CCCCC1,25.1,-8.3,-5.5,61.7*,32.8,3.4,44.4*
CCCCN1CC(COCc2ccccc2)Oc2ccccc2S1(=O)=O (stereo not drawn),-1.9,2.3,.,42.0,23.1,-3.4,.
Cc1ccn(-c2ccc(NC(=O)c3cccs3)cc2)n1,37.7,58.7,6.1,74.9*,13.5,2.3,68.6*
Cc1ccc(NC(=O)c2ccc(OCc3c(C)noc3C)cc2)cc1C,30.1,21.7,.,59.1*,-26.1,0.0,56.2*
NS(=O)(=O)c1ccc(CCNC(=S)Nc2ccccc2)cc1,-15.0,5.5,-10.5,3.5,-6.2,0.0,.
COc1cc(/C=C/C=C2/CC/C(=C/C=C/c3ccc(O)c(OC)c3)C2=O)ccc1O,.,-17.4,.,.,.,1.0,.
CN(C)CCNc1cnn(-c2ccccc2)c(=O)c1Cl,9.1,14.3,10.7,0.4,3.8,-1.4,.
CC(=O)c1c(O)c2ccccc2n(Cc2ccccc2)c1=O,10.6,-0.8,0.7,56.3*,27.7,0.0,35.9
Cc1ccc(C)c(NC(=O)COC(=O)CCC(=O)c2cccs2)c1,15.3,7.7,-2.0,12.5,9.8,0.7,.
CC1CCN(C(=S)Nc2ccc(SC(F)F)cc2)CC1,13.2,-3.9,3.4,10.4,16.1,1.0,.
COc1cc2cc(C(=O)Nc3ccc4c(c3)OCCO4)[nH]c2cc1OC,8.6,-1.8,-0.6,19.5,2.4,0.5,.
O=C(COC(=O)/C=C/c1cccc(Br)c1)NC1CCCC1,2.9,-0.9,.,15.9,12.7,6.5,.
CC(NC(=O)c1ccc(OC2CCN(Cc3ccccn3)CC2)cc1)c1nccs1 (stereo not drawn),1.2,-5.4,2.6,5.4,9.0,1.6,.
CN(C)c1c2ccccc2nc2c(F)c(F)c(F)c(F)c12,19.4,27.8,2.2,63.9*,17.6,-2.8,66.8*
O=C(Nc1ccccn1)c1ccc(Cl)s1,7.4,22.0,-2.5,7.7,-17.7,-3.7,.
CCOC(=O)[C@H]1[C@H]2COc3ccc(Br)cc3[C@@H]2N2C(=O)CN(Cc3ccco3)C(=O)[C@@]12C,4.2,3.9,.,21.5,18.5,0.5,.
Cc1ccc2cccc(OCCOCCOc3ccccc3Br)c2n1,20.4,-19.0,-15.8,19.1,7.1,7.5,.
CCCN1CCN(C(=O)c2cccc3c2C(=O)N(CCOC)C3)CC1,-4.0,8.7,-4.7,95.9*,2.6,-3.7,14.0
Cc1cc(=O)c(C(=O)c2ccccc2)c(C)o1,-0.5,-17.8,-4.2,-17.2,-4.6,-0.3,.
CN(C(=O)CSc1cc(C(=O)c2nccn2C)c2ccccc2n1)c1ccccc1,29.4,5.1,7.4,50.5*,16.9,3.6,41.4*
COc1ccccc1C(=O)Nc1nc2ccccc2s1,34.6,28.6,48.4,58.3*,34.8,0.4,48.3*
SMILES,TIM10 inh,PfHsp90 set2,SKKanGAS inh,tim23-1 inh,tim10-1 inh,V-ATPase pH,tim23-1 confirm
COc1cccc(-c2nnc(-c3ccc4ccccc4c3)o2)c1,.,7.6,.,.,.,2.2,.
Nc1nc2ccccc2n1/N=C/c1ccc(-c2ccccc2)o1,37.6,11.6,?,54.5*,14.5,0.7,18.4
N=c1oc2ccc([N+](=O)[O-])cc2cc1C(=O)NCc1ccccc1,15.1,-2.2,-2.7,58.6*,26.0,1.9,56.3*
Cc1ccn2cc(-c3ccc(NC(=O)c4ccco4)cc3)nc2c1,31.6,16.0,-5.9,56.0*,-37.5,-1.9,47.5*
CC(=O)Nc1ccc(OS(=O)(=O)c2cc(Cl)ccc2C)cc1,1.4,-2.5,-11.4,51.5*,18.6,-2.7,46.3*
COc1cccc(/C=N/Nc2nccnc2Cl)c1O,17.5,20.0,-8.7,66.5*,39.3,2.0,61.0*
CC(C)C(=O)Nc1cc2c3c(c1)CCN3C(=O)CC2,-0.6,-1.6,-2.1,7.0,-9.6,-0.8,.
COc1cc(/C=C/c2ccc3cccc(OC)c3n2)c(O)c([N+](=O)[O-])c1,20.8,-2.4,2.3,18.5,20.4,1.1,.
Cc1ccc2occ(/C=N/NC(=O)c3ccncc3)c(=O)c2c1,3.4,0.8,1.9,51.1*,10.9,0.8,50.5*
O=S(=O)(Nc1ccccc1)N1CCCCC1,.,6.4,.,.,.,-1.3,.
CCC(=O)OCCNc1cc(Sc2nc3ccccc3[nH]2)c2nonc2c1[N+](=O)[O-],.,8.1,.,.,.,-0.6,.
Cc1cc(C)c(C#N)c(Nc2cccc(C)c2C)n1,-11.8,12.4,1.3,14.0,-0.5,-1.2,.
O=C(CCC(=O)N/N=C/c1c[nH]c2ccccc12)NCc1ccccc1,-25.3,-3.4,-2.0,9.8,5.8,1.2,.
COc1ccc(NC(=O)C#Cc2ccccc2)cc1,24.1,-11.0,-0.3,51.4*,-26.3,5.5,54.8*
COc1ccc(C(=O)NCC(C)C)c(OC)c1,4.6,-8.0,4.3,72.4*,-2.5,-4.7,6.7
Cc1cc(C(=O)CCl)c(C)n1CCc1ccc(Cl)cc1,0.4,-10.6,-21.0,55.1*,3.7,-1.6,53.2*
COC(=O)c1ccc(OCC(O)CNCC(c2ccc(OC)cc2)N(C)C)c(OC)c1 (stereo not drawn),-0.9,-1.6,-1.0,8.5,-17.5,-0.9,.
COc1ccccc1NC(=O)CSc1nc2ccccc2cc1Cc1ccccc1,-2.4,-3.2,7.7,0.0,-14.7,-0.7,.
Cn1c(C=O)c(C#CC(C)(C)O)c2ccccc21,38.4,7.2,.,61.4*,29.4,-1.3,59.9*
CCOc1ccc(C(=O)N[C@H](C(=O)Nc2ccc(S(=O)(=O)Nc3nccs3)cc2)C(C)C)cc1,6.1,.,.,0.0,0.0,-0.7,.

# High-throughput results deposited in PubChem by several laboratories.
